Compound activity: PubChem BioAssay, National Center for Advancing Translational Sciences (NCATS)
JMJD2A Tudor inh = blocks the human JMJD2A Tudor domain | Potency, µM (titrated, usually from 114 µM), most hits filed as inhibitors | 390,000 tested, 4.4% active | O75164 | AID 504339 | AlphaScreen JMJD2A-Tudor / H3K4me3 peptide binding; further: nearly all actives have a fitted effect of over 50% in size
Sfp inh = inhibitors of Bacillus subtilis Sfp phosphopantetheinyl transferase. Q9F4F7. Biochemical Sfp PPTase activity, qHTS. Potency, µM, most hits filed as inhibitors. 310,000 tested, 3.5% active. AID 1490;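 further: the enzyme is Sfp with the accession as filed and its product quenches rhodamine fluorescence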
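Sfp 15 nM + cpd, 15 min RT; start w/ rhodamine-CoA 5 uM, BHQ-2-YbbR 12.5 uM (final); 50 mM Hepes pH 7.6, 10 mM MgCl2, 0.01% NP-40, 0.01% BSA; read 525/598 nm at 0 and 30 min.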
HP1b binding inh = inhibitors of HP1-beta chromodomain binding to methylated histone tails; P83916; AlphaScreen HP1-beta / biotin-H3K9me3 peptide binding; Potency, µM (top dose mostly 114 µM), most hits filed as inhibitors; 390,000 tested, 0.56% active; AID 540317; further: nearly all actives have a fitted effect of over 70% in size
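Compound inhibition of the preformed complex between 50 nM HP1-beta and 50 nM biotinylated H3K9me3 peptide was read by AlphaScreen. Buffer was PBS pH 7.4 with 0.01% Tween-20. Incubations ran 30 min at room temperature, with 10 ug/mL donor/acceptor beads.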
BAZ2B inh = inhibitors of human BAZ2B bromodomain; Q9UIF8; AlphaScreen BAZ2B-H3K14Ac peptide displacement; Potency, µM (highest dose often 114 µM), most hits filed as inhibitors; 360,000 tested, 4.4% active; further: nearly all actives have a fitted effect of over 60% in size
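Multi-concentration screen (max 110 uM) measuring displacement of acetylated histone H3 peptide from BAZ2B by AlphaScreen, using 50 nM protein, 50 nM peptide and 10 ug/mL streptavidin donor plus Ni-chelate acceptor beads.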
PLK1 PBD block = blocks phosphopeptide binding to human PLK1 polo-box domain; P53350; 360,000 tested, 2.8% active; Potency, µM, actives largely listed as inhibitors; Plk1 PBD binding of FITC phosphopeptide, fluorescence polarization; further: series mostly up to about 57 µM; nearly all actives have a fitted effect of over 65% in size
G9a block = G9a (human) methyltransferase inhibition | AID 504332 | G9a H3K9 monomethylation, AlphaScreen, 2 h | 350,000 tested, 8.8% active | Potency, µM (top dose mostly 102 µM), actives largely listed as inhibitors | Q96KQ7; further: nearly all actives have a fitted effect of over 75% in size
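Methyltransferase reactions run at room temperature for 2 h (20 nM enzyme, 500 nM biotin-H3K9 peptide, 20 uM SAM) after a 15 min compound preincubation; product detected by AlphaScreen beads and anti-H3K9me1 antibody.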
Hits are given with their value; . = inactive; ? = inconclusive; / = no result given; [ ] = remark or other dose. Hits are enriched below; roughly 12% of the tested compounds scored in any of these assays. The call rests on the fitted dose curve; in most records, active means well fitted curve in the direction sought with a large enough effect; inconclusive means small, poorly fitted or top-dose-only effect, or another doubt; inactive means no such curve, though single readings can be large; an effect the other way counts as inactive or inconclusive.

SMILES | JMJD2A Tudor inh | Sfp inh | HP1b binding inh | BAZ2B inh | PLK1 PBD block | G9a block
CCC1=NN2C(=N)/C(=C/c3ccc(OS(=O)(=O)c4ccccc4)cc3)C(=O)N=C2S1 | . | . | . | . | ? | /
COc1ccccc1CCNC(=O)C(=O)c1cn(CC(=O)N2CCOCC2)c2ccccc12 | . | . | . | . | 23.8µM | /
COc1ccc(-c2nnc3ccc(SCC(=O)N4CCCC4)nn23)cc1 | . | ? | . | . | . | 50.1µM
CCOC(=O)N/N=C/C=C/c1ccccc1[N+](=O)[O-] | ? | . | . | . | 21.2µM | .
O=C(c1cc2nc(-c3ccco3)cc(C(F)(F)F)n2n1)N1CCN(c2ccc(F)cc2)CC1 | ? | . | . | . | . | .[12.7 µM]
CNC(=O)/C(C#N)=C/c1c(N(Cc2ccccc2)Cc2ccccc2)nc2c(C)cccn2c1=O | ? | ? | . | ? | . | 79µM
C#CCOCCOCCOCCNc1nc(N2CCN(C(=O)CCCCCCCCCCNC(=O)[C@H]([C@@H](C)CC)n3cc(CCCCN=C(N)N)nn3)CC2)nc(N2CCN(C(=O)CCCCCCCCCCNC(=O)[C@H](CCCCN)n3cc(C)nn3)CC2)n1 | 22µM | / | 35µM | 50µM | . | .[2.33 µM]
COc1ccc(OCC(=O)NC2CC(=O)N(c3cccc(OC)c3)C2)cc1 (stereo unspecified) | . | / | . | . | / | .
CCOC(=O)CCNC(=O)N1CCCC(CNS(=O)(=O)c2cccs2)C1 (stereo unspecified) | . | . | . | . | . | /
Cc1ccc(-c2n[nH]c(=S)n2/N=C/c2ccc(C)o2)cc1 | 25.1µM | 70.8µM | . | ? | . | 0.891µM
Cc1ccc(NC(=O)C2(c3cccs3)CCOCC2)cc1Cl | . | / | . | . | / | .
c1cn2cc(-c3ccc4c(c3)OCO4)nc2s1 | . | 32µM | ? | ? | 24µM | .[2.33 µM]
O=C(c1cc2ccccc2o1)c1cccs1 | . | . | . | . | 24µM | .
CC(Sc1nnc(C(C)Oc2ccc(F)cc2)o1)C(=O)NCc1ccc2c(c1)OCO2 (stereo unspecified) | / | / | / | / | . | /
COc1ccc(/C=C/C(=O)NCC(c2ccc(F)cc2)N2CCOCC2)cc1OC (stereo unspecified) | .[11.4 µM] | . | . | . | . | 79µM
Cn1c(N2CCN(C(=O)Nc3ccc(C(F)(F)F)cc3)CC2)nc2ccccc21 | ? | . | . | . | 10.6µM | .[2.33 µM]
COc1cc2c(cc1NC(=S)Nc1cccc3ccccc13)oc1ccccc12 | ? | ? | ? | 79µM | . | ?
COC(=O)[C@@H]1C[C@@]2(O)[C@@H](O)[C@@H](O)[C@@H](O)C[C@H]2N1CC1CC1 | / | . | / | / | / | /
O=C(N/N=C/c1cccc([N+](=O)[O-])c1)c1ccc2c(c1)OCCO2 | . | . | . | . | . | .
O=C(/C=C/c1ccccc1)Nc1cccnc1 | . | . | . | . | . | /
Cc1ccc(N=Nc2c(O)[nH]c3ccc(F)cc23)cc1 | . | ? | . | . | . | 20µM
COc1ccc(OC)c(S(=O)(=O)Nc2ccc(O)c3ccccc23)c1 | ? | 20µM | 71µM | 45µM | ? | 5.6µM
O=C(O)c1ccc(N/N=C/c2ccc(-c3cc(Cl)ccc3Cl)o2)cc1 | 40µM | . | . | 79µM | 21µM | .
O=C(CN1CCN(S(=O)(=O)c2ccc3c(c2)OCCO3)CC1)Nc1cccc(F)c1 | . | / | . | . | . | 56µM
O=C(c1ccccc1)c1coc2c1C(=O)c1ccccc1C2=O | . | ? | ? | 32µM | . | 45µM
SMILES | JMJD2A Tudor inh | Sfp inh | HP1b binding inh | BAZ2B inh | PLK1 PBD block | G9a block
Cc1ccc(CN2COc3ccc4c(C)cc(=O)oc4c3C2)cc1 | . | / | . | . | / | .
O=C(Cc1ccccc1)NNC(=O)c1ccc(NC(=O)c2ccccc2)cc1 | . | . | . | . | . | ?
Cc1cc(Oc2nc3ccccn3c(=O)c2/C=C(\C#N)c2nc3ccccc3s2)ccc1Cl | . | / | . | . | / | 10µM
CCOc1ccc(NC(=O)COC(=O)c2ccc3ncsc3c2)cc1OCC | . | / | . | ? | . | 44.7µM
Cc1ccc(C)c(-n2c(-c3ccncc3)n[nH]c2=S)c1 | 11µM | . | . | . | . | 16µM
CC1C/C(=N\NC(=O)c2cccnc2)CC(C)(C)C1 (stereo unspecified) | ? | . | . | ? | . | .
COC(=O)c1ccc(NS(=O)(=O)c2ccc3c(c2)n(C)c(=O)c(=O)n3C)cc1 | . | / | . | / | / | .
COc1ccc(N(Cc2cccs2)C(=O)COc2ccc(C(C)C)cc2)cc1 | . | / | . | . | / | .
COc1cc2c(cc1NC(=O)COc1ccccc1OC)oc1ccccc12 | . | . | . | . | . | .
Cc1ccc(-c2nc3ncccn3c2NC2CCCCC2)o1 | . | 44.7µM | . | . | . | ?
COc1ccc(N2CC(O)=C(c3nc(-c4ccccc4)cs3)C2=N)cc1 | .[11.4 µM] | . | . | . | 13.4µM | .
CC(C)(C)N1C(=O)[C@H]2[C@H]3[C@H](O)[C@H](O)C/C(=N/OC[C@@H](O)COCc4ccco4)[C@H]3CC[C@@H]2C1=O | / | . | / | / | / | /
Nn1c(SCC(=O)Nc2ccc3c(c2)OCO3)nnc1-c1ccc(Cl)cc1 | . | . | . | . | . | .
COc1ccc(C(=O)Nc2nnc(CC(=O)N/N=C/c3ccc(O)cc3O)s2)cc1 | / | . | / | . | / | .
CCOc1ncccc1C(=O)N1CCN(c2cc(Cl)ccc2C)CC1 | 50µM | . | . | . | 21µM | .
Nc1nc(SCc2ccccc2Cl)ns1 | . | . | . | . | 30µM | ?
COc1ccc(-c2nc3c(c4c2C[C@H](c2ccccc2)OC4)CN(S(=O)(=O)c2ccc(C#N)cc2)CC3)c(C)c1 | / | . | / | / | / | /
COc1ccc(C2CC(c3ccccc3)=NN2C(=O)CCCC(=O)O)cc1 (stereo unspecified) | . | . | . | . | . | .
COc1ccc(S(=O)(=O)Nc2ccc(C(N)=O)cc2)cc1C(=O)N1CCCCCC1 | . | . | . | . | . | .
CC1=Nc2ccccc2/C1=C/c1sc(=S)n(-c2cccc(C(=O)O)c2)c1O | ? | . | ? | ? | . | 25.1µM
CCc1nnc(NC(=O)CC23CC4CC(CC(Br)(C4)C2)C3)s1 | . | . | . | . | . | .
CN1CCN(c2nc(N3CCN(CCO)CC3)nc3ccccc23)CC1 | . | . | . | . | . | 50µM
O=C(Nc1cccc(Cl)c1)C1CCCN(c2nn3cc(-c4ccc(F)cc4)nc3s2)C1 (stereo unspecified) | . | / | . | . | / | ?
NN/C(=C\[N+](=O)[O-])Nc1ccc(Cl)cc1 | ? | . | . | ? | 12µM | 1.3µM
